Screening results (PubChem)
A selection: hits, their analogues and other compounds. The true share with any hit is near 4.8%.
Wee1 stabilizer: Wee1 degradation inhibitors, primary screen, cell-based, HeLa, Wee1K328M-luciferase, luminescence; HeLa Luc-Wee1K328M stability; 100% = proteasome inhibitor MG132 effect; reporter increase, % at 5 µM; 220,000 compounds, 1.2% hits; AID 1321, 2008;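 active = activation above the mean of all tested compounds plus 3 SD, set per screening run, cut at about 8.8% in these data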;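 note: cells exposed to compound for 20 h before luminescence read; 0% = DMSO alone and 100% = MG132 at 30 µM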
Target sequence (P30291 whole entry K328M): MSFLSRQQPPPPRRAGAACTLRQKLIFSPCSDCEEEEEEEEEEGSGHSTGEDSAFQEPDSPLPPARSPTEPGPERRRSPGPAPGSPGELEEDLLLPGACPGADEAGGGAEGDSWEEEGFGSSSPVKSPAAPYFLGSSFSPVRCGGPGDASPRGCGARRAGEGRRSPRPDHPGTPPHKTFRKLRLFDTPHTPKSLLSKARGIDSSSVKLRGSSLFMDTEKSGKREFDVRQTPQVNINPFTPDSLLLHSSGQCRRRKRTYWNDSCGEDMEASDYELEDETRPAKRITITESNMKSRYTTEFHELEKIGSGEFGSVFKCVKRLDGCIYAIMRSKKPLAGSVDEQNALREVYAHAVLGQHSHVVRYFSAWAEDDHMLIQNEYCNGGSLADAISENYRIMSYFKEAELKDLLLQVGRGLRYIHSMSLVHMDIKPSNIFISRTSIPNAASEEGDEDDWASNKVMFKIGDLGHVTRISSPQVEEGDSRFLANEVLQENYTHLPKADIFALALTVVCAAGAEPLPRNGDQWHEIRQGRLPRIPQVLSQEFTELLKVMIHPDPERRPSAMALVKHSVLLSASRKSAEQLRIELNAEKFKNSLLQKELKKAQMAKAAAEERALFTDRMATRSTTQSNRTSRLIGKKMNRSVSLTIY
Hsp70 activator: Hsp70 transcriptional activators, primary screen, cell-based, HeLa, Hsp70 promoter luciferase, luminescence, 10 µM | HeLa Hsp70 promoter luciferase reporter; scaled: vehicle 0, proteasome-inhibitor control 100% | activation, % at 10 µM | 200,000 compounds, 0.04% hits | AID 1203, 2008;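 active = activation above the mean across all tested compounds plus 3 SD, cutoff set per campaign, cut at about 5.5% in these data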;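 note: 100% = MG132 at 30 µM as the positive control and 0% = DMSO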
STAT1 activator: STAT1 signaling activators, primary screen, cell-based, HTS, luciferase reporter; NIH 3T3 STAT1-luciferase reporter, IFN-gamma, luminescence; 100% = IFN-gamma alone, no compound; activation (% of control), % at 5.5 µM; 200,000 compounds, 2.6% hits;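 active = activation above the screen-wide mean activation plus 3 SD, cut at about 130% in these data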;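 note: raw ratio to IFN-gamma control signal so 100% means no change and 0% no light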
APP transl inh: inhibitors of APP translation via 5'UTR reporter, primary screen, APP 5'UTR luciferase, SH-SY5Y cells | SH-SY5Y APP 5'UTR-luciferase reporter, luminescence | inhibition, % at 2 µM | 190,000 compounds, 0.82% hits;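 active = inhibition above a set limit, derived from the sample mean plus 3 SD, cut at about 45% in these data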
NF-kB expr up: activators of NF-kB expression in neurons, primary screen, cell-based, HTS. AID 1239, 2008. fold change at 12.5 µM. human neuronal cells, NF-kB reporter expression; hits give high values. 190,000 compounds, 1.6% hits; in the data active = fold change above about 3.3
APP 5'UTR act: activators of APP 5'UTR luciferase reporter, primary screen, SH-SY5Y cells; SH-SY5Y APP 5'UTR luciferase reporter, luminescence; zero percent = DMSO vehicle wells; activation, % at 2 µM; 190,000 compounds, 1% hits;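 active = activation above a set limit, based on mean plus 3 SD of controls, cut at about 140% in these data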
Starred values were filed as active, the others as inactive; . = not tested or not shown.

SMILES | Wee1 stabilizer | Hsp70 activator | STAT1 activator | APP transl inh | NF-kB expr up | APP 5'UTR act
NC(=O)c1ccsc1NC(=O)c1cccs1 | -1 | 0 | 124 | -15 | . | 15
CCCCC(CCC(=O)O)(C(=O)OCC)c1csc(Nc2ccc(OCC)cc2)n1 (configuration not stated) | 0 | . | . | . | . | .
O=C(N/N=C/c1ccccn1)c1ccc(N/N=C/c2ccccn2)cc1 | 2 | 0 | 104 | -48 | 0.89 | 48
CC1(C)CC(=O)C/C(=N/Nc2nc3ccccc3s2)C1 | -1 | 0 | 103 | -57 | 0.61 | 57
Cn1c(-c2ccc(Br)o2)nc2cc(Br)ccc21 | 2 | 0 | 138* | . | 5.3* | .
Cn1c(-c2ccc3ccccc3n2)nc2cnccc21 | 0 | 0 | 133* | -109 | 2 | 109
Cc1ccc(S(=O)(=O)N2CCOCC2)cc1C(=O)OCC(=O)Nc1ccc2c(c1)OCO2 | 0 | 0 | 98 | -1 | 1.3 | 1
CCN(CC)C1CC(=O)N(c2cccc(C)c2)C1=O (configuration not stated) | 10.0* | 0 | 101 | -14 | 1.2 | 14
CN(C)c1ccc(/C=C(\C#N)C(=O)c2ccccc2)cc1 | 9.3* | . | . | . | . | .
COC(=O)N/N=C/c1cc(N=Nc2ccccc2)ccc1O | 0 | . | . | . | . | .
COC(=O)c1c(N(S(C)(=O)=O)S(C)(=O)=O)sc2c1CCN(c1ncc(C(F)(F)F)cc1Cl)C2 | -1 | 0 | 91 | 6 | 3.4* | -6
Cc1ccc(O)c(C(=O)CC(=O)c2cccc(F)c2)c1 | 6 | 0 | 130* | -84 | 1.5 | 84
O=C(NC(=O)N1CCN(c2ccc(F)cc2)CC1)c1ccccc1 | -1 | -1 | 102 | -2 | 1.1 | 3
Cc1cccc(NC(=O)c2cnc3scc(C)n3c2=O)c1 | 2 | 0 | 129* | -2 | 3.1 | 2
COc1cc(/C=N/NC(=O)c2ccc(COc3cc(C)ccc3C(C)C)cc2)cc(OC)c1O | 2 | 0 | 104 | 14 | 0.83 | -15
Cc1ccc2nc(C(O)C(O)c3nc4ccc(C)cc4[nH]3)[nH]c2c1 (configuration not stated) | -1 | 1 | 120 | -59 | 0.71 | 59
Brc1ccc(Cn2c(-c3ccc(Br)o3)nc3ccccc32)o1 | 0 | 0 | 110 | -29 | 1.2 | 29
Cc1nc(SCc2ccc(Cl)cc2)ncc1C(=O)O | -3 | 0 | 92 | -12 | 6.4* | 12
CCOc1ccc(C(=O)c2cnc3ccccc3c2N2CCN(CC)CC2)cc1 | 0 | 0 | 101 | -7 | 1 | 7
O=C(NCCCn1ccnc1)c1ccc(S(=O)(=O)N2CCOCC2)cc1 | 1 | 0 | 99 | 6 | 4* | -6
O=C(NC(NNc1ccc([N+](=O)[O-])cc1)(C(F)(F)F)C(F)(F)F)c1ccccc1Cl | -2 | 0 | 91 | 11 | 1 | -11
COc1ccc(S(=O)(=O)N(C)CC(=O)N2CCN(Cc3ccccc3)CC2)cc1C | -2 | 0 | 93 | 16 | 0.83 | -16
O=C1N=C(N2CCOCC2)S/C1=C/c1cc2c(cc1[N+](=O)[O-])OCO2 | 9.1* | . | . | . | . | .
COc1ccccc1/C=N/Nc1nncc2ccccc12 | 2 | 0 | 150* | -36 | 1.7 | 37
COc1ccc(Oc2c(C=O)c3ccccc3n2C)cc1 | 0 | 0 | 93 | 3 | 1.1 | -3
Cc1ccc(-c2nc3ccccc3n2C)o1 | 8 | 0 | 130* | -46 | 3.6* | 46
COC(=O)c1ccc(-c2ncc[nH]2)cc1 | 4 | 0 | 103 | -20 | 1.4 | 20
CC1CC(C)CN(S(=O)(=O)c2ccc(C(=O)NCCCn3ccnc3)cc2)C1 (configuration not stated) | 3 | 0 | 96 | 73* | 0.84 | -73
COc1ccc(-c2nc3ccccc3[nH]2)cc1 | -1 | 0 | 86 | -185 | 5* | 185*
CNC(=O)c1ccsc1NC(=O)c1ccc2c(c1)CCCC2 | 5 | 0 | 131* | -63 | 0.94 | 63
